Source: PubChem BioAssay (National Center for Advancing Translational Sciences (NCATS))
HP1b binding inh: HTS for Inhibitors of HP1-beta Chromodomain Interactions with Methylated Histone Tails | Chromobox protein homolog 1 (Homo sapiens), P83916 | actives 0.56% (n = 390,000) | Potency, µM (doses to about 114 µM), actives largely listed as inhibitors | AlphaScreen HP1-beta / biotin-H3K9me3 peptide binding | AID 540317, 2011; note: nearly all actives have a fitted effect of over 70% in size
Target sequence (P83916 whole entry, looked up): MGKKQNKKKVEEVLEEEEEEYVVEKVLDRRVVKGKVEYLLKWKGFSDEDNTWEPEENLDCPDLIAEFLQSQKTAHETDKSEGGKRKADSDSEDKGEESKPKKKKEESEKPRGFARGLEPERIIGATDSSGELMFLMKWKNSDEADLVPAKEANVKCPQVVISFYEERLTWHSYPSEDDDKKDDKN
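AlphaScreen: HP1-beta (50 nM) preformed 30 min with biotin-H3(1-18)K9me3 peptide (50 nM) in PBS pH 7.4, 0.01% Tween-20. Compound added for 30 min at RT, then streptavidin donor/nickel chelate acceptor beads (10 ug/mL) for 30 min.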
Six1-Eya2 inh: qHTS Assay for Inhibitors of the Six1/Eya2 Interaction; activity change, % (no concentration beside the values); AlphaScreen GST-Six1/His-Eya2 binding, biochemical; active compounds read low; actives 0.56% (n = 360,000); in the data active = activity change below about -65%; inconclusive = mostly about -30% to -63%
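GST-Six1 + His-Eya2 (5X stock: 250/500 nM); Tris pH 8.0, 300 mM NaCl, 0.05% BSA, 0.02% Tween 20; GSH donor/Ni acceptor beads; 1 h 37 °C dark; AlphaScreen readout.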
JMJD2A Tudor inh: qHTS Assay for Inhibitors of JMJD2A-Tudor Domain. Lysine-specific demethylase 4A (Homo sapiens), O75164. AlphaScreen JMJD2A-Tudor / H3K4me3 peptide binding. actives 4.4% (n = 390,000). Potency, µM (top dose mostly 114 µM), actives largely listed as inhibitors; note: nearly all actives have a fitted effect of over 50% in size
BAZ2B block: qHTS Assay for Inhibitors of BAZ2B | actives 4.4% (n = 360,000) | Potency, µM (series often up to 114 µM), actives largely listed as inhibitors | AlphaScreen BAZ2B-H3K14Ac peptide displacement; note: nearly all actives have a fitted effect of over 60% in size
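Compounds, titrated to a top concentration of 110 uM, were incubated 30 min at room temperature with preformed BAZ2B/acetyl-K14 H3 peptide complex (50 nM each). Proximity signal was measured by AlphaScreen after 20 min with beads.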
CtBP-E1A blk: qHTS Assay for Inhibitors of the CtBP/E1A Interaction. CtBP / adenovirus E1A interaction (AlphaScreen). AlphaScreen GST-E1A/His-CtBP binding, 1536-well; active compounds read low. activity change, % (test concentration not listed). actives 0.49% (n = 340,000); in the data active = activity change below about -65%; inconclusive = mostly about -30% to -63%
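AlphaScreen with 125 nM GST-E1A and 125 nM His-CtBP (5X stocks) in Tris pH 8.0, 300 mM NaCl, BSA, Tween 20, TCEP. Compounds preincubated 2 h at 37 deg C, then glutathione donor/nickel acceptor beads added for 1 h at 37 deg C in dark.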
G9a inh: qHTS Assay for Inhibitors of Histone Lysine Methyltransferase G9a; Histone-lysine N-methyltransferase EHMT2 (Homo sapiens), Q96KQ7; G9a H3K9 monomethylation, AlphaScreen, 2 h; Potency, µM (doses to about 102 µM), usual class: inhibitors; actives 8.8% (n = 350,000); AID 504332, 2011; note: nearly all actives have a fitted effect of over 75% in size
Target sequence (Q96KQ7 913-1193 limits assumed): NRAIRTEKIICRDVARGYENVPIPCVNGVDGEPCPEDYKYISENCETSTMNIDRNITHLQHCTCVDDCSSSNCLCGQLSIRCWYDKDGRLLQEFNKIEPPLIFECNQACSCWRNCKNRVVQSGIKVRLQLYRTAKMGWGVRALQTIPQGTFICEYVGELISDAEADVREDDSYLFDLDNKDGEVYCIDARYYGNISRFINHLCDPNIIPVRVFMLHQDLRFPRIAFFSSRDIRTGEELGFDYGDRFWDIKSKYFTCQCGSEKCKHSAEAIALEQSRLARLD
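Step 1: enzyme (final 20 nM) with compound, 15 min RT. Step 2: substrate peptide 500 nM and SAM 20 uM, 2 h RT. Step 3: anti-H3K9me1 antibody and AlphaScreen beads, 10 min, then plate read.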
Numbers stand for hits; i = inactive; ? = inconclusive; nt = not tested or not shown; ! = not confirmed by another sample; [ ] = remark or other dose. Hits are enriched below; roughly 10% of the tested compounds scored in any of these assays. Unless noted, calls come from the whole dose curve; as a rule, active = well fitted inhibition curve with a large enough effect; inconclusive = small, poorly fitted or top-dose-only effect; inactive = no such curve, though single readings can be large or run the other way.

SMILES | HP1b binding inh | Six1-Eya2 inh | JMJD2A Tudor inh | BAZ2B block | CtBP-E1A blk | G9a inh
COc1ccc(CC(=O)NNC(=O)c2cc(Cl)ccc2OC)cc1 | i | i | i | i | i | ?
CCOc1ccc(Nc2ccnc3cc(Cl)ccc23)cc1 | i | i | i | i | i | i
COC(=O)c1ccc(SC2CCCCC2)c([N+](=O)[O-])c1 | i | i | ? | ? | i | 15.8µM
CC(C)CCOP(=O)(c1ccc(N(C)C)cc1)C(Nc1ccccc1)c1ccc(N(C)C)cc1 (stereo not drawn) | i | i | 45µM | ? | nt | 14µM
O=C(CSc1nc2ccccc2c(=O)[nH]1)c1ccc(O)cc1O | i | i | i | i | i | ?
COc1ccc(N2Cc3cccc(C(=O)NC(C)CCc4ccco4)c3C2=O)cc1 (stereo not drawn) | ? | i | 44.7µM | 35.5µM | i | ?
CCC(=O)Nc1sc2c(c1C#N)CCC2 | i | i | 89.1µM | i | i | i
O=C(CCS(=O)(=O)c1cccc2nonc12)NC1CCCCCC1 | i | i | i | i | i | i[2.33 µM]
CC1CCCN(S(=O)(=O)c2ccc(NC(=O)CN3C(=O)NC(C)(c4ccccc4)C3=O)cc2)C1 (stereo not drawn) | i | i | i | i | i | 56µM
O=C(CCS(=O)(=O)c1cccc2nsnc12)NC1CCCCCC1 | i | i | i | i | i | 40µM
COc1cc(/C=N/Nc2nc3ccccc3s2)cc([N+](=O)[O-])c1O | ? | -82 | 40µM | 35µM | nt | 32µM
CC(NC(=O)CN(C)S(=O)(=O)c1cnc[nH]1)c1ccccc1 (stereo not drawn) | i | i | i | i | i | i
COc1ccc(C)cc1NC(=O)c1cc2c(=O)n(Cc3cccnc3)ccc2nc1C | i | nt | i | i | nt | i
CCOc1cc(C(=O)Nc2cc3c(cc2N2CCOCC2)n(C)c(=O)n3C)cc(OCC)c1OCC | i | i | 25.1µM! | i | i | i
Cc1nn(Cc2ccc(Cl)cc2)c2sc(C(=O)O)cc12 | i | i | i | i | i | 1µM
COc1ccc(OC)c2sc(N(Cc3cccnc3)C(C)=O)nc12 | i | nt | i | i | nt | i
CC(=O)Nc1ccc(-c2ccnc3c2CC(C)(C(=O)NCc2ccc(N4CCN(C)CC4)cc2)O3)cc1 (stereo not drawn) | nt | i | nt | nt | i | nt
O=C(Nc1ccccc1)Nc1cc(S(=O)(=O)N2CCOCC2)ccc1N1CCCC1 | ? | i | i | i | i | ?
Cc1ccc(-c2nc(CS(=O)CC(=O)NCCc3ccc(Cl)cc3)c(C)o2)cc1 (stereo not drawn) | i | nt | i | ? | nt | i
COc1ccc(C)cc1NC(=O)N(C(C)C)C1CCN(C(C)=O)CC1 | i | nt | i | i | nt | i
O=Cc1ccc(-c2cccc(C(=O)O)c2)o1 | i | i | i | ? | i | 50µM
Cc1c(NC(=S)NC(=O)c2ccc(-c3ccc(Cl)cc3)o2)cccc1C(=O)O | i | i | i | i | i | 45µM
COc1cc(C(=S)N2CCOCC2)ccc1OC(=O)c1cccc(C)c1 | i | i | ? | ? | i | 22µM
Cc1nnc(NC(=O)COc2ccccc2)s1 | i | i | i | i | i | ?
COc1ccc(N2CCN(CC(O)COc3ccccc3C(C)(C)C)CC2)cc1 (stereo not drawn) | 20µM | nt | 22.4µM | 31.6µM | nt | 11.2µM
SMILES | HP1b binding inh | Six1-Eya2 inh | JMJD2A Tudor inh | BAZ2B block | CtBP-E1A blk | G9a inh
COC(=O)c1ccccc1SCC(=O)Nc1ccc(N2CCOCC2)cc1 | i | i | i | i | i | 79µM
CCN(CC)CCn1c2c(c(SCC(=O)Nc3cccc4ccccc34)nc1=O)CCCC2 | i | i | i | i | i | 12.6µM
O=S(=O)(NCCCc1ccccc1)c1cccc2nsnc12 | i | i | i | i | i | i
O=C(CCCN1C(=O)c2cccc3cccc(c23)C1=O)NC1CCS(=O)(=O)C1 (stereo not drawn) | i | i | i[11.4 µM] | i | nt | i
COc1cccc2cc(C(C)=O)c(=O)oc12 | i | i | i | i | i | i[12.7 µM]
Cc1c(Cl)cccc1NC(=O)Cn1cccc1 | i | i | i | ? | i | ?
COC(=O)[C@@]12C[C@@H](CC(=O)N3CCCC3)C(=O)N(Cc3ccccc3)C1=CCC(C)(C)C2 | nt | i | nt | nt | i | nt
C[C@H](NC(=O)c1ncn2c1C(=O)N[C@@H](C)C2)C(=O)OC(C)(C)C | nt | i | nt | nt | i | nt
O=C(O)c1ccc(NC(=S)NC(=O)c2ccc3ccccc3c2)cc1 | i | i | ? | i | i | nt
CCN1C(=O)[C@@H]2Cc3c([nH]c4ccccc34)C(c3ccc(OC)cc3)N2C1=S (stereo partly drawn) | i | i | ? | i | nt | 35µM
O=C(COc1ccc(Cl)cc1Cl)NNC(=S)NC(=O)c1ccco1 | ? | i | ? | i | i | 7.94µM
CCCCCCCCCCCCCCCCCC(=O)NCC(COP(=O)([O-])OCC[N+](C)(C)C)OCC (stereo not drawn) | nt | nt | nt | nt | nt | 13.4µM
CC(C)(C)NC(=S)NC(=O)C12CCC3CC(CC(C3)C1)C2 | i | i | ? | 71µM | i | i
CCN(CC)C(=O)c1cccc(-c2csc(C(O)c3cccc(Cl)c3)n2)c1 (stereo not drawn) | nt | i | nt | nt | i | nt
Cc1nn(C)c2c1c(C(F)(F)F)cc(=O)n2C(C)C(=O)NCCc1ccc(Cl)cc1 (stereo not drawn) | i | nt | i | i | nt | i
CCCCN(C(=O)c1cc(OC)c(OC)c(OC)c1)C1=CC2CCC(C1)N2C (stereo not drawn) | i | i | i | i | i | 56.2µM
Cc1ccccc1OCCCCCCN1CCNCC1 | i | i | i | nt | i | nt
CCOC(N)=O | nt | nt | nt | nt | nt | i[2.33 µM]
c1ccc(-n2ncc3c(NCCN4CCCCC4)ncnc32)cc1 | i | i | i | ? | i | 45µM
CC(=O)Nc1ccc(S(=O)(=O)c2ccnc3cc(Cl)ccc23)cc1 | nt | i | nt | nt | i | nt
COc1cccc(C(=O)Nc2cc3c(cc2N2CCOCC2)n(C)c(=O)n3C)c1 | i | i | i | ? | i | 20µM
O=C(/C=C/c1cccs1)N1CCCCC1 | i | i | i | i | i | i
COCCN1C(=O)/C(=C/c2ccc(OCc3ccc(C(=O)O)cc3)c(OC)c2)SC1=Nc1ccccc1 | i | i | ? | 56µM | i | 50µM
CC(C)(C)N=C1NN=C(c2cc3ccccc3o2)CS1 | i | i | i | ? | i | 39.8µM
